# From PubChem BioAssay (EPA / NIEHS)
# Results filed as inconclusive are left out. The source made the active and inactive calls. The calls were made as follows: active = hit-call score of the fitted dose curve at least 0.9, where 1 is the maximum; inconclusive = response in the unintended direction; inactive = score below 0.9.
# Target: human Thyroid Receptor alpha (THRa1), THRA (gene 7067) (UniProt P10827)
# Assay: ATG_THRa1_TRANS: Attagene TRANS-FACTORIAL HepG2 Assay for human Thyroid Receptor alpha (THRa1) (AID 2283014)
# How it was run: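 Reporter transcript induction, read by capillary electrophoresis of 6-FAM-labelled RT-PCR products, reflects activity of a transfected THRa1-Gal4 fusion in HepG2 liver cells. Cells were dosed for 24 h; activity was fitted in the positive direction against DMSO.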
# Sequence of human Thyroid Receptor alpha (THRa1), THRA (gene 7067) (P10827 whole entry, looked up): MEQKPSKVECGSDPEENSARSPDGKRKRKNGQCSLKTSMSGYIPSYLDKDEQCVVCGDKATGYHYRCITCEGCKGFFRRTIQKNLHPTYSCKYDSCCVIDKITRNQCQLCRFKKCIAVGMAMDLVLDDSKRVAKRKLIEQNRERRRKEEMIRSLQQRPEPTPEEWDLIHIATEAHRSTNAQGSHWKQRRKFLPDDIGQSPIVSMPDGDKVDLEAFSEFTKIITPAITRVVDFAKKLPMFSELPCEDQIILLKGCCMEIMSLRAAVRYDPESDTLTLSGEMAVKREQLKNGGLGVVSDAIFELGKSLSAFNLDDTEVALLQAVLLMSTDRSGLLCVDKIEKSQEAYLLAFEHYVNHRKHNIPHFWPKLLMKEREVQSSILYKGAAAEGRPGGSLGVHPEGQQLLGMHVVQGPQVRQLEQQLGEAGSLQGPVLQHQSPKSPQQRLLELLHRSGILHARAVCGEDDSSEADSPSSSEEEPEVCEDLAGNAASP
SMILES,outcome,AC50
O=c1nc(O)n(Cl)c(=O)n1Cl,inactive,
O=C1c2ccccc2C(=O)C1C(=O)C(c1ccccc1)c1ccc(Cl)cc1 (centres undefined),,7.69 µM (active)
CC(=O)CN(CC(C)=O)N=O,inactive,
CC(C)C(C)(N)C#N (centres undefined),inactive,
C1CCC(C2CCCCC2)CC1,inactive,
c1csc(-c2ccc(-c3cccs3)s2)c1,inactive,
CC(=O)C(F)(F)C(F)(F)F,inactive,
CCOCn1c(-c2ccc(Cl)cc2)c(C#N)c(Br)c1C(F)(F)F,inactive,
CCC[CH2][Sn]([CH2]CCC)([CH2]CCC)[CH2]CCC,inactive,
O=NN1CCCCCC1,inactive,
Nc1ccc(Br)cc1,inactive,
Clc1ccc(C(Cl)(Cl)Cl)cn1,inactive,
C=C(C)C(=O)OCC(CC)CCCC (centres undefined),inactive,
c1cc[c]([Sb]([c]2ccccc2)[c]2ccccc2)cc1,inactive,
Cc1cc(-c2cc(C)c(N)c(C)c2)cc(C)c1N,inactive,
C=CC(=O)[O][Sn]([CH2]CCC)([CH2]CCC)[CH2]CCC,inactive,
Cc1cc(SCc2sc(-c3ccc(C(F)(F)F)c(F)c3)nc2C)ccc1OCC(=O)O,inactive,

SMILES,outcome,AC50
ClCc1ccccc1CCl,inactive,
N#CCC#N,inactive,
CCCCN(CCCC)C(=S)S,inactive,
Cc1cc(Cl)ccc1OCCCC(=O)O,inactive,
CCOc1cc(C=O)ccc1O,inactive,
CN(N=O)c1ccc([N+](=O)[O-])cc1,inactive,
Cl[C@H]1OCCO[C@@H]1Cl,inactive,
CC(F)(F)CC(F)(F)F,inactive,
O=CCCl,inactive,
Nc1ccc(-c2ccccc2)cc1,inactive,
CCCCN(CCCCO)N=O,inactive,
O=C/C(Cl)=C(/Cl)C(=O)O,inactive,
C[CH2][Hg][S]c1ccccc1C(=O)O,inactive,
O=S1OC[C@@H]2[C@H](CO1)[C@]1(Cl)C(Cl)=C(Cl)[C@@]2(Cl)C1(Cl)Cl (some centres undefined),inactive,
O=C(NC(=O)c1c(F)cccc1F)Nc1cc(Cl)c(OC(F)(F)C(F)C(F)(F)F)cc1Cl (centres undefined),inactive,
N#Cc1ccncc1,inactive,
CC[N+](CC)(CC)CC,inactive,
